The values below come from PubChem BioAssay (NCATS).

“And” between values parts separate entries of the source, which are not always exact repeats. Equal values may be shown once. Unmarked numbers belong to inactive results. Records with an inconclusive call do not appear. The source made the active and inactive calls. Unless noted, calls come from the whole dose curve; as a rule, active = well fitted curve in the direction sought with a large enough effect; inconclusive = small, poorly fitted or top-dose-only effect, or another doubt; inactive = no such curve, though single readings can be large; an effect the other way counts as inactive or inconclusive.

Test [1] concerns the target Protein phosphatase 1D (Homo sapiens) (UniProt O15297). The experiment in a line: RapidFire Mass Spectrometry qHTS Assay for Modulators of WT P53-Induced Phosphatase 1 (WIP1) (AID 1347424).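 Note: amount of dephosphorylated VEPPL-S-QETFS peptide product formed by WIP1; series mostly up to about 63 µM.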 The method in brief: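 WIP1 (10 nM final) was preincubated 1 h at room temperature with compounds in Tris-HCl pH 7.5, 30 mM MgCl2, TCEP, EGTA, BSA; 2 uM VEPPL-pS-QETFS phosphopeptide was added for 5 min, quenched with formic acid, and dephosphorylated product quantified by RapidFire MS.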
(Quantitative high-throughput screening tests each substance at several concentrations.)

Test [2] is described as follows: Validation qHTS assay for inhibitors of Activation Induced Cytidine Deaminase (AID): UDG Counterscreen signal (AID 1347427). The essentials: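 Counterscreen read of UDG activity (2 U/mL, 4/3x) in the FRET deamination format with AID (1 uM, 4/3x), DJC20/DJC23 substrates (250 nM, 4x), 4 h at room temperature. NaOH stop, fluorescence at 560 ex/665 em.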
The target in test [3] is Single-stranded DNA cytosine deaminase (Homo sapiens) (UniProt Q9GZX7). Description: Validation qHTS assay for inhibitors of Activation Induced Cytidine Deaminase (AID): AID signal (AID 1347429). The method in brief:
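Fluorescence at 540 nm excitation and 590 nm emission reports ssDNA cytosine deamination by AID, with UDG in the same well. Compound-treated reactions ran 4 hr at room temperature with DJC20/DJC23 substrate, followed by 30 min NaOH treatment.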

A short description of test [4]: Primary qHTS for inhibitors of La Crosse Virus (LACV) - induced cell death in SH-SY5Y cells (AID 1508616).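 Note: top concentration of the series differs between compounds; higher means more rescue of cells from virus-induced death.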 The essentials: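 Protection against LACV-induced cell death is scored in SH-SY5Y cells exposed to compounds and virus (0.01 MOI) for 6 days. Data normalized to virus-infected DMSO wells and virus-free DMSO wells.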
The target of test [5] is Calcium and integrin-binding protein 1 (Homo sapiens) (UniProt Q99828). Description: Validation qHTS for Identification of Calcium Integrin Binding protein 1 (CIB1) Competitor (AID 1508618). The essentials:
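Fluorescence polarization with 1 uM CIB1-GST and 100 nM FITC-alphaIIb peptide in HEPES pH 7.4, NaCl, 5 mM CaCl2, Tween20. Compounds at up to 114 uM final, preincubated with protein 15 min; read after 15 min more at RT.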

The target is the same in test [6]. Description: Primary qHTS for Identification of Calcium Integrin Binding Protein 1 (CIB1) Competitor (AID 1508620).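 Note: GST tagged CIB1 binding a fluorescein labelled alphaIIb integrin peptide tracer; top concentration of the series differs between compounds.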 The method in brief: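 Fluorescence polarization competition: CIB1-GST (1 uM final) preincubated with compound 15 min at room temperature, then FITC-labeled alphaIIb peptide (100 nM final) added for another 15 min. Polarization read at Ex 480/Em 540.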

Test [7] in a line: A High-Content qHTS Against Drug Library for the Identification of Small Molecules that Inhibit DYT1 Early Onset Primary Dystonia-Associated Cell Pathology (AID 1645839; calls by dose curve; note: series mostly up to about 46 µM). The method in brief:
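Readout: %pathology, the punctate EGFP-TorsinA distribution from imaging, as the primary channel and cell count as the toxicity counterscreen. HEK293 Flp-In cells expressing delE TorsinA were induced with tetracycline and treated with compound for 48 h.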

The target of test [8] is Cytochrome P450 2D6 (Homo sapiens) (UniProt P10635). Description: Cytochrome P450 family 2 subfamily D member 6 (CYP2D6) small molecule antagonists: luciferase biochemical (cell-free) qHTS assay (AID 1645840; active = well fitted curve in the direction sought with a large enough effect in the repeat runs; an effect the other way counts as inactive or inconclusive; note: series mostly up to about 57 µM; nearly all actives have a fitted effect of over 55% in size). The essentials: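 P450-Glo luminescent screen: recombinant CYP2D6 enzyme–proluciferin substrate mix preincubated with compound 10 min at room temperature, then NADPH regeneration added for 1 h at room temperature. Detection reagent added for 20 min; luciferin light read as relative luminescence units.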
Cytochrome P450 2D6 (Homo sapiens), sequence (P10635 whole entry, looked up): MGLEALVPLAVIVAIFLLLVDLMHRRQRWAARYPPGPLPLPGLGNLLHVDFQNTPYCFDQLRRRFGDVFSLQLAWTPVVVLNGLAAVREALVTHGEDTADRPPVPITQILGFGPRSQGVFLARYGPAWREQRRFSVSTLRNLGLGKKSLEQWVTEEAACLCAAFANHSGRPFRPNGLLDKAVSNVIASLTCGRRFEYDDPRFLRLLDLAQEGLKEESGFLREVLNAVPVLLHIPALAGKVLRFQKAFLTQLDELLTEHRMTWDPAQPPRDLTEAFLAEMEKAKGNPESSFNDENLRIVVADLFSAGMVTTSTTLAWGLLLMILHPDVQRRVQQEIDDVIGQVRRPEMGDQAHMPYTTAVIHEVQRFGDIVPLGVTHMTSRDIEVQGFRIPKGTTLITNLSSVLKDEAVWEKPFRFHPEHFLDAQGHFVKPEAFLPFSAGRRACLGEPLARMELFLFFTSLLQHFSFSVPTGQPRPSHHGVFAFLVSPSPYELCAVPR

In test [9] the target is Cytochrome P450 2C9 (Homo sapiens) (UniProt P11712). The experiment in a line: Cytochrome P450 family 2 subfamily C member 9 (CYP2C9) small molecule antagonists: luciferase biochemical (cell-free) qHTS assay (AID 1645842; active = well fitted curve in the direction sought with a large enough effect in the repeat runs; an effect the other way counts as inactive or inconclusive; note: nearly all actives have a fitted effect of over 55% in size; note: potency is the fitted concentration of half-maximal effect). The method in brief: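 Luminescence, after 20 min with luciferin detection reagent, reflected CYP2C9 turnover during a 1 h NADPH-driven reaction at 37C. Enzyme-substrate mix contained 0.4% bovine serum albumin and was preincubated with compound 10 min at room temperature.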
Cytochrome P450 2C9 (Homo sapiens), sequence (P11712 whole entry, looked up): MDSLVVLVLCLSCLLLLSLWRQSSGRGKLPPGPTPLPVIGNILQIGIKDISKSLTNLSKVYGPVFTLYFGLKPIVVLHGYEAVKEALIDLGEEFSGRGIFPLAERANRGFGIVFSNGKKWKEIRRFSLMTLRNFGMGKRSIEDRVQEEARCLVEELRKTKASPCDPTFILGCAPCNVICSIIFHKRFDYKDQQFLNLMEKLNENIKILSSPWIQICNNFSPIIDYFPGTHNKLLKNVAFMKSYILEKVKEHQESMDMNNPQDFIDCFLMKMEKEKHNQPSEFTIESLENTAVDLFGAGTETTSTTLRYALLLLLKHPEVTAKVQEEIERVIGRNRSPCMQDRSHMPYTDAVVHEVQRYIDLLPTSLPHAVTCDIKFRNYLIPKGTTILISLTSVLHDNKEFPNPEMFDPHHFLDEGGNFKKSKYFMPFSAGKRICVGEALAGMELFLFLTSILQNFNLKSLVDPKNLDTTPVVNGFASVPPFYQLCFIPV

Test [10] deals with Papain (Carica papaya) (UniProt P00784). The experiment in a line: Primary qHTS assay for inhibitors of the protease papain (AID 1645873).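 Note: papain turnover of Z-FR-AMC read as the AMC fluorescence gain over 10 min; series mostly up to about 50 µM.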
Papain (Carica papaya), sequence (P00784 whole entry, looked up, the tested form may be a part): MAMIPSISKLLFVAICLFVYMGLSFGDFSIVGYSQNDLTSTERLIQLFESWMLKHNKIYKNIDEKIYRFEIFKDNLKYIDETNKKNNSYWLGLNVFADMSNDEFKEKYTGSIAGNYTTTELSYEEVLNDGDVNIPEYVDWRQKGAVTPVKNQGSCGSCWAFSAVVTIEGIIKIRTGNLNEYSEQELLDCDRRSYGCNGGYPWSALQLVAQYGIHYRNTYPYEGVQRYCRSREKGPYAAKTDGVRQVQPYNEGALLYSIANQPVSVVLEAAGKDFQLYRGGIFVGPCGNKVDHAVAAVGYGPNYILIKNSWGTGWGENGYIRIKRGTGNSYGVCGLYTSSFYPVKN
Test [11] can be described thus: Primary qHTS for inhibitors of nuclear receptor binding SET domain protein 2 (NSD2) in an isogenic RCH-ACV NSD2 p.E1099K mutant (9B) (AID 1645876). Note: nearly all actives have a fitted effect of over 70% in size. Note: potency is the fitted concentration of half-maximal effect.
The target of test [12] is Protein phosphatase 1D (Homo sapiens) (UniProt O15297). Description: Rhodamine-PBP qHTS Assay for Modulators of WT P53-Induced Phosphatase 1 (WIP1) (AID 1347425). The essentials: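 WIP1 (5 nM final) was preincubated with compound for 1 hour at room temperature. It then dephosphorylated 10 uM VEPPL-pS-QETFS peptide in Tris-HCl pH 7.5 with 30 mM MgCl2. Released Pi was detected by 10 uM Rh-PBP fluorescence (ex 525/em 598 nm) read at 1-min intervals for 11 min, as delta f1 - f0.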
Protein phosphatase 1D (Homo sapiens), sequence (O15297 whole entry, looked up): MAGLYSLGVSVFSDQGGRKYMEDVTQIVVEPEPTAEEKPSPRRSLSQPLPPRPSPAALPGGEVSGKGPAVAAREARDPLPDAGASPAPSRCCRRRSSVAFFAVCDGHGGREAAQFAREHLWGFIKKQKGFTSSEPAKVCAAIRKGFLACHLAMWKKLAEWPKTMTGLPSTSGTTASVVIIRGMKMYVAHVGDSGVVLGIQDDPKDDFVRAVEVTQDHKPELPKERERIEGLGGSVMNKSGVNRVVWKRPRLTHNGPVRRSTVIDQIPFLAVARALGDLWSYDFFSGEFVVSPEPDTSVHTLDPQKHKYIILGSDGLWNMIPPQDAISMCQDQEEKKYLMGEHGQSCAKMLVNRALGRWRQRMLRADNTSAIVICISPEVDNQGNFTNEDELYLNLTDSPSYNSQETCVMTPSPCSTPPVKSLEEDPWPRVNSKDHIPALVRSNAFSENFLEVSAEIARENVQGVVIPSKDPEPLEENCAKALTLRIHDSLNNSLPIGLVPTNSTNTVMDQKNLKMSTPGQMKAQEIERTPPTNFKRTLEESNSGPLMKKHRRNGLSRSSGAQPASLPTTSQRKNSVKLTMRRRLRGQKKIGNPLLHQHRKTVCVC

Test [13] is described as follows: Counterscreen qHTS for small molecule stabilizers of the endoplasmic reticulum resident proteome: GLuc-NoTag assay (AID 1508627). Note: potency is the fitted concentration of half-maximal effect. The essentials:
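SH-SY5Y cells stably expressing constitutively secreted GLuc (no SERCaMP tag) were pre-incubated 5 h, treated with compound for 19 h, then 100 nM thapsigargin for 4 h at 37C; medium GLuc read by coelenterazine luminescence.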
A general note: Counterscreens check selectivity or assay interference.

A short description of test [14]: Primary qHTS for small molecule stabilizers of the endoplasmic reticulum resident proteome: Secreted ER Calcium Modulated Protein (SERCaMP) assay (AID 1508630). Note: potency is the fitted concentration of half-maximal effect. The method in brief: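 GLuc-SERCaMP-expressing SH-SY5Y cells, pretreated 16 h with compound, are challenged with thapsigargin to empty ER calcium stores; after 4 h, coelenterazine is added directly to the medium and luminescence is imaged.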

Test [15] in a line: qHTS to identify inhibitors of the type 1 interferon - major histocompatibility complex class I in skeletal muscle: primary screen against the NCATS Mechanism Interrogation Plate v5.0 (MIPE) Libary (AID 1347411). Note: nearly all actives have a fitted effect of over 65% in size. The essentials:
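Luminescence from HiBiT-tagged endogenous HLA-B*08:01 served as the MHC class I read-out. CRISPR-engineered C25cl48 human myoblasts received 4.0 ng/ml IFN-beta plus compound for 24 hrs, with an 11-point, 1:3 series topping at 46 uM final.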

Test [16] has as its target Cytochrome P450 3A4 (Homo sapiens) (UniProt P08684). Description: Cytochrome P450 family 3 subfamily A member 4 (CYP3A4) small molecule antagonists: luciferase qHTS assay (AID 1645841; active = well fitted curve in the direction sought with a large enough effect in the repeat runs; an effect the other way counts as inactive or inconclusive; note: nearly all actives have a fitted effect of over 45% in size). The method in brief:
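P450-Glo CYP3A4 enzyme with proluciferin substrate was preincubated with DMSO-dissolved compounds for 10 min at room temperature. NADPH regeneration solution started a 1 h reaction. Detection reagent stopped it, and luminescence was read after 20 min.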

Calcium and integrin-binding protein 1 (Homo sapiens), sequence (Q99828 whole entry, looked up): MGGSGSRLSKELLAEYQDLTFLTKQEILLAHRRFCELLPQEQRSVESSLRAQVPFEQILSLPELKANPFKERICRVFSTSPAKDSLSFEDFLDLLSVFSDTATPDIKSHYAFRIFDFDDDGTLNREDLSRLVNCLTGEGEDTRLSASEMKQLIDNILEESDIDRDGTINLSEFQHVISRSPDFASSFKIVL
Single-stranded DNA cytosine deaminase (Homo sapiens), sequence (Q9GZX7 whole entry, looked up): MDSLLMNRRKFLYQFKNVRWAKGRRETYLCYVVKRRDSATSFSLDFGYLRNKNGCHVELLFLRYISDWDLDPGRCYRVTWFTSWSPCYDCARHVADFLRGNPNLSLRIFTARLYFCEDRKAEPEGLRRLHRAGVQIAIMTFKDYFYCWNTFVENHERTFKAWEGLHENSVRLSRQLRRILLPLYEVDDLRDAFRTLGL
Cytochrome P450 3A4 (Homo sapiens), sequence (P08684 whole entry, looked up): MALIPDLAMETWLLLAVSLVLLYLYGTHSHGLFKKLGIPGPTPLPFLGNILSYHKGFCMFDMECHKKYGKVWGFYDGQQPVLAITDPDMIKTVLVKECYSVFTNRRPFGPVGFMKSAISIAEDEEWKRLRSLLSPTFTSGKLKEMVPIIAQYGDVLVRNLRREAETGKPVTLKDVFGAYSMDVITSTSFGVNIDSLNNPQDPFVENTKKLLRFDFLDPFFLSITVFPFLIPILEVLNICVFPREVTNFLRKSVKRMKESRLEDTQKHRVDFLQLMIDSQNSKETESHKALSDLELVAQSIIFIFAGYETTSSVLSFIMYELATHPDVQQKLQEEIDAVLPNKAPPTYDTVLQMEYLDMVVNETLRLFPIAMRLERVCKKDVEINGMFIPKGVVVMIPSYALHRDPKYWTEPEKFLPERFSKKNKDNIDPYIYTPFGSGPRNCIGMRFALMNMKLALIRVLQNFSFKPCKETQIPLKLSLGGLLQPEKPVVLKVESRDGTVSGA

With `CC(C)NCC(O)COc1ccc(COCCOC(C)C)cc1` (centres undefined), the Potency result in test [1], in [3], in [5], in test [7], in [8] and in test [9] was “inactive” each time. Besides, the Potency result in [10] and in test [11] was “inactive” in each case. Further, the compound was called inactive in test [2], in test [4] and in test [6].
In the case of `CCOC(=O)N1CCC(=C2c3ccc(Cl)cc3CCc3cccnc32)CC1`, the Potency entry in test [1], in [3], in test [5], in [14] and in test [10] was “inactive” in each case. For the same compound, the result in test [12], in [2], in [4] and in test [6] was inactive. Also, the Potency in [13] is 35.5 µM (active).
As to `Cn1cc(-c2ccc3nnc(C(F)(F)c4ccc5ncccc5c4)n3n2)cn1`, in [15], the Potency entry was “inactive”. The values for the Potency in test [14] and in test [9] were 14.9 µM (active) and 3.01 µM (active), respectively.
Take `COc1ccc(-c2oc3cc(OC)ccc3c2C(=O)c2ccc(C#N)cc2)cc1`: the result in test [6] was inactive. The Potency entry in [14] was “inactive”. Moreover, in test [9], the Potency is 7.56 µM (active).
On to `COc1ccc(C2=N[C@H](c3ccc(Cl)cc3)[C@H](c3ccc(Cl)cc3)N2C(=O)N2CCNC(=O)C2)c(OC(C)C)c1`, for which the result in [6] was inactive. Moreover, in test [14], the Potency entry was “inactive”. In addition, in test [11], the Potency was 18.6 µM (active).
In the case of `COc1cc(F)c(F)c(Nc2ccc(I)cc2F)c1NS(=O)(=O)C1(C[C@H](O)CO)CC1`, the Potency result in test [14] was “inactive”. For the same compound, the Potency in test [11] is 18.3 µM (active) and 20.9 µM (active).
On to `C[C@]12CC[C@H](O)CC1=CC[C@@H]1[C@H]2CC[C@]2(C)C(c3cccnc3)=CC[C@H]12`, for which, in [6], the result was inactive. The Potency entry in test [14] is “inactive”.
As to `COc1ccc2c3n(c(=NC(=O)c4cccnc4)nc2c1OC)CCN3`, the result in [6] was inactive. The Potency entry in test [14] was “inactive”. The Potency in test [11] is 0.166 µM (active).
`Oc1cccc(-c2nc(N3CCOCC3)c3oc4ncccc4c3n2)c1`: the outcome in test [6] was inactive. For the same compound, the Potency in test [11] was 0.118 µM (active).
`CNCc1ccc(-c2[nH]c3cc(F)cc4c3c2CCNC4=O)cc1`: the outcome in [6] was inactive. Besides, the Potency entry in test [14] and in [16] was “inactive” each time. Moreover, the Potency in test [9] is 6.01 µM (active); in test [11], 16.3 µM (active) and 11.8 µM (active).
For `C/C(=C\C(=O)Nc1ccccc1C(=O)O)c1ccc2ccccc2c1`, the Potency result in test [8] was “inactive”. Further, the Potency in test [11] is 20.9 µM (active).
As for `CCCS(=O)(=O)Nc1ccc(F)c(C(=O)c2c[nH]c3ncc(Cl)cc23)c1F`, the result in test [6] was inactive. The Potency entry in test [14] is “inactive”.
With `CCOc1cc(C(=O)Nc2ccc(Cl)c(-c3nc4ccccc4[nH]3)c2)cc(OCC)c1OCC`, the Potency entry in test [8] and in test [9] was “inactive” in each case.
On to `COc1cccc2cc(-c3nc(C4CCC(C(=O)O)CC4)n4ncnc(N)c34)[nH]c12` (centres undefined), for which the result in [6] was inactive. For the same compound, the Potency entry in test [8] and in [9] was “inactive” each time. In addition, the Potency in [11] was 5.9 µM (active) and 731 nM (active).
